# In all, about 9,900 sequences were measured (“r (bound/input frequency ratio)”: median about 0.7, highest 2% from about 6.5 on). Only a selection was taken, and the highest values are over-represented in it overall.
# B1: ENSMUSG00000043670.145|Diras1 (ssRNA)
# RNA: GGGAGUUCUACAGUCCGACGAUCGCUUCGAUAUCCGCAUGCUAUCAGGGGAGGCACACUGGAACCCUGAACUUGGAGUGUGGAGUGGCUGCCUGGACACUGCCCACCUGGACACCAGCCUUCUGCUGAGAUAGAGACCUUGGCACAGUGGCACCUCGACAGCCACCCCGACUGGGGGUUUGGGGUGCUGAGGGUGGGGUGCCCAGCUGAGAGUCUAUCAGCAAAGUCCCUGUGUGCGGUGAUAGGACUAGUGGCUGCUGCCCUAGGGCUCUGACAGAAUCUGAGCCUCUUUGCUGGUCAUGUGCUCUUGCGGUCGCACUAGUGUGGAAUUCUCGGGUGUCAAGG
# B2: ENSMUSG00000022095.153|Fam160b2|110:114 (ssRNA)
# RNA: GGGAGUUCUACAGUCCGACGAUCGCUUCGAUAUCCGCAUGCUAGACUAUAGGAACUCAAGGUACAGAUGGGACAGGGCACCCCAACUCCAAACCCCAGAAGCCUAGUGAGGCUAGGCCGAGACACAAGCAGAUAGCUCUGGCAUUGUUCUUCCAUACUCCUCCAUGGCUGGGGCUGCUACCUCACCCGGCCUGAAUCUGUCUCAACCUGCAAGAGCACUCGGGCGGCGCCAGGCAUUACCUCACAACAGGCCUGCAGUUGUUGGCUUCCCUCCUGGGCAAGGAGGAGCAGGCCAGAGCCCCUUCUCUUGCGGUCGCACUAGUGUGGAAUUCUCGGGUGUCAAGG
# B3: ENSMUSG00000042529.77|Kcnj12|96:100 (ssRNA)
# RNA: GGGAGUUCUACAGUCCGACGAUCGCUUCGAUAUCCGCAUGCUAACAAACAAAAACAAACAAACAAACAAUCAAAAAAAAAACCCACCCCACAAAACACAAGAAAACAUUAACAGGUGGUUCAAUUUUUAAAAUUCCUGCACACGGGACAGUUGGAAUUCUACUCAGCGCUGCCAGGCAAGCAGCUGGACGGAGAACCCUGAGGGUUCUCAGAGGUCUGUUUUCUCCCUCACGUGGGCCAGGGCCUUAAGCGAGUUGUCAUGCUUAAGGAUGAAUCAGGCUGCUUGUGACCAUGUUAACGAUUCCUCUUGCGGUCGCACUAGUGUGGAAUUCUCGGGUGUCAAGG
# B4: ENSMUSG00000090935.460|Synj2bp (ssRNA)
# RNA: GGGAGUUCUACAGUCCGACGAUCGCUUCGAUAUCCGCAUGCUACACAACCAGUAAGAAAAAUAUUGCCAUCCAAAACAGAGCACAGUGCAGCAACAUAGAAGAUAAGCAGAUAACCAGCAAGUAUUGUAAGGAGUUCAGAAAAGGAAAGCCAUCGUGUAGUGGCAUCAGGGGAGAAUGGAAAGGAAAGUCUAGAACAGUCCAGUGAUACUUUACCUCUGGGAAAACUCUUGAUACAGGGAGACAUUUGCUUUAAACAAUCUUCACAUAACUAAGCCAUUCAGUACUUUUUGAAACUGACUUAGCUCUUGCGGUCGCACUAGUGUGGAAUUCUCGGGUGUCAAGG
# B5: ENSMUSG00000061578.947|Ksr2 (ssRNA)
# RNA: GGGAGUUCUACAGUCCGACGAUCGCUUCGAUAUCCGCAUGCUAAAGACUGCAUGUUAACGCUCCUGCCACUGUUGCCCCUUCCUUUACCCUUGGCAGACAUUGCUAAUCAAUCUCAGCACAGUUUCCAACCACAGUCAUAGAACAUUUGCCACAAAGGCCCUGGAUGUGACUAUAUGUGCUGAGAAGGGAAGGUAGUUUUCCCCCAGAAAGUCCCUUCUAAUAAACAUUGAUGACUUUAGAAUCCAUGACUCAGAAUUUUCCAGAGACCCAAUCCCUCGGGGUCCACUUAGUGAUGGGACCAUCUCUUGCGGUCGCACUAGUGUGGAAUUCUCGGGUGUCAAGG
# B6: ENSMUSG00000090935.28|Synj2bp|72:76;256:260 (ssRNA)
# RNA: GGGAGUUCUACAGUCCGACGAUCGCUUCGAUAUCCGCAUGCUAGUAAAUGGCCAAGAUCUGAAGAACCUGCUGCACCAAGAUGCUGUAGACCUCUUCCGUAAUGCGGGAUGUGCACACACCCUGAGAGUACAGCACAGGUUACCAGUGCAGAAUGGACCUAUAGUACAUCGAGGUGAAGGAGAGCCAAGUGGAGUUCCUGUAGCUAUGGUGCUGCUACCAGUGUUUGCCCUCACCAUGGUAGCAGUUUGGGCCUUCGUGAGAUACCGAAAGCAGCUUUGAAAUGCUUGCUGUCUUCCACACACCUCUUGCGGUCGCACUAGUGUGGAAUUCUCGGGUGUCAAGG
# B7: ENSMUSG00000042529.254|Kcnj12 (ssRNA)
# RNA: GGGAGUUCUACAGUCCGACGAUCGCUUCGAUAUCCGCAUGCUAUUCCCCUAGGACCCGCUGCAGAGGCAUGGGCUCCUCUGUGGUCCUGGCCAGACCUCUGCCCCCAAAUCUCACUGACUGUUCUAGCCUUGGCCUUGGGGCCUAAGGGUGCAUUCAGCCUGGGUGUGCUUACCUGCCACUCACCUCUCUAUCUAGUUGUCGAGUCUAGGGAAGGGCAGAGGGUGGGUCCUGGCCACUGGGUGCCACUGUGGGAGCCGGGGCACCUGUCAUUCUUUCUGAGUAGGUGGGCCUGUAUCCAGAGCCUCUUGCGGUCGCACUAGUGUGGAAUUCUCGGGUGUCAAGG
# B8: ENSMUSG00000061578.312|Ksr2 (ssRNA)
# RNA: GGGAGUUCUACAGUCCGACGAUCGCUUCGAUAUCCGCAUGCUACCAGGGAGGGCUGAAGCUCUGGGACCCUGAAGUGUCCCCCGGGAACUGGGACUCACUCAUCUUCUCCUGUUUGUAGCUCAAUGACCCAGUGGGUCACAGUUCUAGGCGCUCCAAGGAAGCCAGGGGAGGGGGACUCCUCAGGAAGGAGUGACCAGUCACCUGCCUCCCAGGGUUCUGCCUUGCCCUUAAGCUAGGGUCCUUCAAGCAUCCACAGACUUAGAGUGUGGUGGUAACAUGCUUGUAAUCCUGGCACUCUGGAGCUCUUGCGGUCGCACUAGUGUGGAAUUCUCGGGUGUCAAGG
# B9: ENSMUSG00000029636.114|Wasf3 (ssRNA)
# RNA: GGGAGUUCUACAGUCCGACGAUCGCUUCGAUAUCCGCAUGCUAGCGGCCAUUUUUAUGAGGGGAGCCCUGUGGGUACUCAUGUGGAAAGUGCCCACUGACUUUGGCAGAUGGAGUUCACUUUCAUGGCUAGCCCUGAUAGCGUUGGGCACCAGUUAGCCAGGCCAUGUUCAAGCUGCCUAGAGUCUGCAGAGCUUGCAUGGCAGAGCGGCCGCAUCUGGUUCCCUCCUACUCCACCCAGUGGAAAAGAGACCUCCACGUUUUAUUUUCUGGGAUCCCUGCUCCUCUGUUCACCAGGGAGUGAGCUCUUGCGGUCGCACUAGUGUGGAAUUCUCGGGUGUCAAGG
# Biological target: TDP-43 (Homo sapiens, UniProt Q13148 1-414)
# Experiment: RNA Bind-n-Seq with designed 260-mer pool; 25 mM Tris-HCl, 150 mM KCl, 3 mM MgCl2, BSA (printed 500 mg/mL), 20 units/mL SUPERase IN; pH not stated; 500 nM RNA pool, 1 h, 4 C; TDP-43 5, 50, 500 nM; high values mean tight binding
# Details: protein: recombinant; tags: SBP (GST cleaved off with PreScission; pGEX-GST-SBP)
# Procedure, shortened: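 Recombinant SBP-tagged TDP-43 at 5, 50 or 500 nM was captured on streptavidin beads, then incubated 1 h at 4 °C with 500 nM of an in vitro-transcribed 260-nt 3′ UTR oligo pool in 25 mM Tris-HCl, 150 mM KCl, 3 mM MgCl2, BSA and SUPERase IN. Bound RNA was washed, eluted with biotin, reverse transcribed, PCR-amplified and sequenced. Binding is R, each oligo's mapped-read-normalized abundance in the bound sample divided by its abundance in input. Duplicates used two independent protein batches.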
# Sequence of TDP-43 (Q13148 whole entry): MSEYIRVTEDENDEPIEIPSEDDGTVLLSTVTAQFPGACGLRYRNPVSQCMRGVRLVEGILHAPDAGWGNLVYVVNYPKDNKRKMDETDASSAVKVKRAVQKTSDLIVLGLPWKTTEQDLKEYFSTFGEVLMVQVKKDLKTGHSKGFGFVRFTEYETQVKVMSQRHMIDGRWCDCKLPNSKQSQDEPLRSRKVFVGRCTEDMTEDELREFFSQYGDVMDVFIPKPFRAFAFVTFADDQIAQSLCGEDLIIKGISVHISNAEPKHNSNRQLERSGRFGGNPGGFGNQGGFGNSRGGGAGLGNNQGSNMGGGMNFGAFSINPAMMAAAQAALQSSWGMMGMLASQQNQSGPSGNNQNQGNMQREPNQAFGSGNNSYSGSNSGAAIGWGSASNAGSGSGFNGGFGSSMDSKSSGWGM
row,Binder,binding signal
1,B1,0.713 R (bound/input frequency ratio)
2,B2,1.53 R (bound/input frequency ratio)
3,B3,1.63 R (bound/input frequency ratio)
4,B4,0.396 R (bound/input frequency ratio)
5,B5,0.693 R (bound/input frequency ratio)
6,B6,1.49 R (bound/input frequency ratio)
7,B7,0.966 R (bound/input frequency ratio)
8,B8,0.535 R (bound/input frequency ratio)
9,B9,0.753 R (bound/input frequency ratio)

# Source: article PMC12864922, “TDP-43 directly inhibits mRNA accumulation in neurites through modulation of mRNA stability”
